# Test results: ChEMBL document CHEMBL3433997, “St. Jude Leishmania screening dataset” (2016)
# Target: Hexose transporter 1 (Plasmodium falciparum) (UniProt O97467)
# Experiment: ST_JUDE_LEISH: Cytotoxicity at 2uM final concentration against transgenic Leishmania Mexicana promastigotes LmPfHT that are glucose transport deficient and complemented with the Plasmodium falciparum hexose transporter. Activity is measured by DNA content using SYBR green in vitro
# Type: functional
row,Compound,inhibition [%]
1,CC(O)C1CCCCN1C(=O)c1cccc(-c2ccc(-c3nc4cc(C(F)(F)F)ccc4[nH]3)cc2)c1 (stereo not drawn),0.3
2,Cc1cc(OCC2CCN(c3ncc(C(=O)NC4CC4)cc3Cl)CC2)ccc1F,1.07
3,Fc1cc(Cl)ccc1Nc1ccnc2cc(-c3ccc(CN4CCSCC4)o3)ccc12,3.56
4,CN(Cc1cccc(F)c1)C1CCN(c2cc(NC(=O)c3ccc(F)cc3)ccn2)C1 (stereo not drawn),-0.57
5,Cc1nc(-c2cccc(Nc3ccnc4cc(-c5nccs5)ccc34)c2)no1,2.43
6,CCCNC(=O)Nc1cc2cc(-c3cccc(CN4CCCCC4)c3)ccc2n2c(C)nnc12,1.3
7,CC(c1cccc(Nc2nccc(-c3c(-c4cccc(NC(=O)c5c(F)cccc5F)c4)nn4ncccc34)n2)c1)S(C)(=O)=O (stereo not drawn),1.6
8,O=C(CSc1cccc[n+]1[O-])c1ccc(Cc2ncc(C(F)(F)F)cc2Cl)s1,9.48
9,CCN(CC)/C(=N\CCCCCC/N=C(\NC(=N)c1ccc(Cl)cc1)N(CC)CC)NC(=N)c1ccc(Cl)cc1,2.4
10,CCCCc1cc(=O)oc2cc(C)cc(OCc3ccccc3F)c12,1.33
11,COc1ccc(S(=O)(=O)NCC2CCCN(CCCCCNC(=O)/C=C/c3ccc(Cl)c(Cl)c3)C2)cc1 (stereo not drawn),0.66
12,CS(=O)(=O)c1ccc2c(c1)CCN(CCC1CCC(NC(=O)c3cc4cccc(Br)c4[nH]3)CC1)CC2 (stereo not drawn),2.78
13,COc1ccccc1NC(=O)NC1CCN(CCCCCNC(=O)/C=C/c2ccc(Cl)c(Cl)c2)CC1,2.75
14,CCN(CC)CC(O)c1cc(-c2ccc(C)cc2)nc2c(C)cc(C)cc12 (stereo not drawn),3.65
15,CC(C)NCc1ccc(-c2ccc(NS(=O)(=O)c3cccc4cccnc34)cc2)cc1,14.5
16,c1ccc(CNc2nc(NCCN3CCCCC3)nc3ccccc23)cc1,11.1
17,CNC(=O)c1ccc2nc(-c3ccc(-c4ccccc4)cc3)n(CC3CCN(CC4CCCC4)CC3)c2c1,0.69
18,CNC(=O)c1ccccc1Nc1nc(Nc2cccnc2)ncc1C,-0.32
19,N#Cc1ccc(CN2CCC(Oc3ccc(NC(=O)c4ccsc4)cc3Cl)C2)cc1 (stereo not drawn),11.8
20,NC1=NC(CCc2ccccc2)N(c2ccccc2)C(N)=N1 (stereo not drawn),9.38

row,Compound,inhibition [%]
1,Cc1cccc2nc(-c3cccc(-c4cccc(C(=O)N5CCCCC5CN5CCC(O)C5)c4)c3)[nH]c12 (stereo not drawn),0.67
2,COc1cccc(C=NNc2cc(C)nc3c(OC)cccc23)c1,1.32
3,CCCC(=O)c1cnc2c(Oc3cc(Cl)ncn3)cccc2c1Nc1ccccc1C,4.84
4,Cc1ccc(OC2CCN(CCCCC3(C)C(=O)Nc4ccccc43)CC2)cc1 (stereo not drawn),15.1
5,N#Cc1ccc(CNCCCCCCNCc2ccc(C#N)c3ccccc23)c2ccccc12,1.12
6,O=C(CC(=O)C(F)(F)F)c1ccccc1[N+](=O)[O-],3.36
7,O=C(NCc1ccccc1)Nc1ccc(-c2cccc(-c3nc4cc(C(F)(F)F)ccc4[nH]3)c2)cc1,-0.18
8,COc1ccc2ccccc2c1CNCC1CCN(CC2CCCCC2)CC1,-0.57
9,Cc1cc(N[C@@H](Cc2ccccc2)C(=O)NCCc2ccccc2)nc(NCCc2ccccc2)n1,3.79
10,CCCCC([C@@H](Cc1ccc2ccccc2c1)C(=O)N[C@H](C(=O)NC)C(C)(C)C)N(O)C=O (stereo partly drawn),-0.31
11,CCOC(=O)N[C@@H]1CN[C@@H](C#Cc2cc3c(Nc4ccc(OCc5cccc(F)c5)c(Cl)c4)ncnc3s2)C1,0.54
12,Cc1ccc(CN2CCN(c3cc4c(cc3Cl)CCN4C(=O)Cc3ccc(Cl)c(NC(=O)Nc4cccc(C#N)c4)c3)CC2)cc1,-1.46
13,CC(C)CNCc1ccc(-c2cccc(CN(CCN(C)C)C(=O)CCC3CCCC3)c2)cc1,23.7
14,CCOC(=O)c1cc(C(=O)NCCCCN2CCC(c3ccc(CC)cc3OCC)CC2)ccc1-c1ccc(C(F)(F)F)cc1,8.59
15,C[C@@H](N/C(=N\c1ccccc1Cl)Nc1ccc(C#N)cc1O)c1ccc(Br)cc1,5.06
16,O=c1cc(NCCCNCc2cc(Cl)cc(Cl)c2OCc2ccccc2)[nH]c2ccccc12,2.83
17,CC1CCCN1Cc1cccc(-c2ccc(C(=O)NCCOc3ccccc3)s2)c1 (stereo not drawn),38.9
18,CS(=O)(=O)Cc1ccc(Nc2nccc(-c3c(-c4cccc(NC(=O)c5c(F)cccc5F)c4)nn4ncccc34)n2)cc1,8.45
19,OC(CNc1ccnc(Nc2cccc(OCCCN3CCOCC3)c2)n1)c1ccccc1 (stereo not drawn),0.43

# Target: Glucose transporter (Leishmania mexicana) (UniProt O61059)
# Experiment: ST_JUDE_LEISH: Cytotoxicity at 2uM final concentration against transgenic Leishmania Mexicana promastigotes LmGT2 that are glucose transport deficient and complemented with the L. Mexicana glucose transporter 2. Activity is measured by DNA content using SYBR green in vitro
# Type: functional
row,Compound,inhibition [%]
1,CC(O)C1CCCCN1C(=O)c1cccc(-c2ccc(-c3nc4cc(C(F)(F)F)ccc4[nH]3)cc2)c1 (stereo not drawn),1
2,Cc1cc(OCC2CCN(c3ncc(C(=O)NC4CC4)cc3Cl)CC2)ccc1F,-1.06
3,Fc1cc(Cl)ccc1Nc1ccnc2cc(-c3ccc(CN4CCSCC4)o3)ccc12,8.14
4,CN(Cc1cccc(F)c1)C1CCN(c2cc(NC(=O)c3ccc(F)cc3)ccn2)C1 (stereo not drawn),1.63
5,Cc1nc(-c2cccc(Nc3ccnc4cc(-c5nccs5)ccc34)c2)no1,2.74
6,CCCNC(=O)Nc1cc2cc(-c3cccc(CN4CCCCC4)c3)ccc2n2c(C)nnc12,0.91
7,CC(c1cccc(Nc2nccc(-c3c(-c4cccc(NC(=O)c5c(F)cccc5F)c4)nn4ncccc34)n2)c1)S(C)(=O)=O (stereo not drawn),0.35
8,O=C(CSc1cccc[n+]1[O-])c1ccc(Cc2ncc(C(F)(F)F)cc2Cl)s1,10.7
9,CCN(CC)/C(=N\CCCCCC/N=C(\NC(=N)c1ccc(Cl)cc1)N(CC)CC)NC(=N)c1ccc(Cl)cc1,2.59
10,CCCCc1cc(=O)oc2cc(C)cc(OCc3ccccc3F)c12,1.06
11,COc1ccc(S(=O)(=O)NCC2CCCN(CCCCCNC(=O)/C=C/c3ccc(Cl)c(Cl)c3)C2)cc1 (stereo not drawn),3.47
12,CS(=O)(=O)c1ccc2c(c1)CCN(CCC1CCC(NC(=O)c3cc4cccc(Br)c4[nH]3)CC1)CC2 (stereo not drawn),1.11
13,COc1ccccc1NC(=O)NC1CCN(CCCCCNC(=O)/C=C/c2ccc(Cl)c(Cl)c2)CC1,2.7
14,CCN(CC)CC(O)c1cc(-c2ccc(C)cc2)nc2c(C)cc(C)cc12 (stereo not drawn),-1.02
15,CC(C)NCc1ccc(-c2ccc(NS(=O)(=O)c3cccc4cccnc34)cc2)cc1,12.7
16,c1ccc(CNc2nc(NCCN3CCCCC3)nc3ccccc23)cc1,4.27
17,CNC(=O)c1ccc2nc(-c3ccc(-c4ccccc4)cc3)n(CC3CCN(CC4CCCC4)CC3)c2c1,1.13
18,CNC(=O)c1ccccc1Nc1nc(Nc2cccnc2)ncc1C,-0.69
19,N#Cc1ccc(CN2CCC(Oc3ccc(NC(=O)c4ccsc4)cc3Cl)C2)cc1 (stereo not drawn),8.45
20,NC1=NC(CCc2ccccc2)N(c2ccccc2)C(N)=N1 (stereo not drawn),9.31

row,Compound,inhibition [%]
1,Cc1cccc2nc(-c3cccc(-c4cccc(C(=O)N5CCCCC5CN5CCC(O)C5)c4)c3)[nH]c12 (stereo not drawn),-1.67
2,COc1cccc(C=NNc2cc(C)nc3c(OC)cccc23)c1,0.35
3,CCCC(=O)c1cnc2c(Oc3cc(Cl)ncn3)cccc2c1Nc1ccccc1C,6.89
4,Cc1ccc(OC2CCN(CCCCC3(C)C(=O)Nc4ccccc43)CC2)cc1 (stereo not drawn),9.07
5,N#Cc1ccc(CNCCCCCCNCc2ccc(C#N)c3ccccc23)c2ccccc12,2.53
6,O=C(CC(=O)C(F)(F)F)c1ccccc1[N+](=O)[O-],-1.14
7,O=C(NCc1ccccc1)Nc1ccc(-c2cccc(-c3nc4cc(C(F)(F)F)ccc4[nH]3)c2)cc1,-1.23
8,COc1ccc2ccccc2c1CNCC1CCN(CC2CCCCC2)CC1,-1.88
9,Cc1cc(N[C@@H](Cc2ccccc2)C(=O)NCCc2ccccc2)nc(NCCc2ccccc2)n1,4.38
10,CCCCC([C@@H](Cc1ccc2ccccc2c1)C(=O)N[C@H](C(=O)NC)C(C)(C)C)N(O)C=O (stereo partly drawn),2.89
11,CCOC(=O)N[C@@H]1CN[C@@H](C#Cc2cc3c(Nc4ccc(OCc5cccc(F)c5)c(Cl)c4)ncnc3s2)C1,0.09
12,Cc1ccc(CN2CCN(c3cc4c(cc3Cl)CCN4C(=O)Cc3ccc(Cl)c(NC(=O)Nc4cccc(C#N)c4)c3)CC2)cc1,-0.62
13,CC(C)CNCc1ccc(-c2cccc(CN(CCN(C)C)C(=O)CCC3CCCC3)c2)cc1,11.2
14,CCOC(=O)c1cc(C(=O)NCCCCN2CCC(c3ccc(CC)cc3OCC)CC2)ccc1-c1ccc(C(F)(F)F)cc1,3.34
15,C[C@@H](N/C(=N\c1ccccc1Cl)Nc1ccc(C#N)cc1O)c1ccc(Br)cc1,3.66
16,O=c1cc(NCCCNCc2cc(Cl)cc(Cl)c2OCc2ccccc2)[nH]c2ccccc12,4.41
17,CC1CCCN1Cc1cccc(-c2ccc(C(=O)NCCOc3ccccc3)s2)c1 (stereo not drawn),25.7
18,CS(=O)(=O)Cc1ccc(Nc2nccc(-c3c(-c4cccc(NC(=O)c5c(F)cccc5F)c4)nn4ncccc34)n2)cc1,2.78
19,OC(CNc1ccnc(Nc2cccc(OCCCN3CCOCC3)c2)n1)c1ccccc1 (stereo not drawn),-0.96
